Drawing on PubChem BioAssay (EPA / NIEHS), this text covers outcome and AC50 for 27 compounds.

The source holds several records for some structures; these can differ, active in one and inactive in another. Activity calls are given as the source filed them. The calls were made as follows: active = hit-call score of the fitted dose curve at least 0.9, where 1 is the maximum; inactive = score below 0.9.

Assay [1] deals with Nuclear respiratory factor 1 (Homo sapiens) (UniProt Q16656). The experiment in a line: ATG_NRF1_CIS: Attagene CIS-FACTORIAL HepG2 Assay for human Nuclear Respiratory Factor 1 (NRF1) Orphan Gene (AID 2282987). Conditions: HepG2 NRF1 cis-element reporter, Attagene multiplex; actives raise or lower the signal. In a few lines:
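Endogenous NRF1-driven reporter transcription in transfected HepG2 cells after 24 h treatment. Readout: RT-PCR products, 6-FAM labelled and resolved by capillary electrophoresis; changes fitted both directions relative to DMSO.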

Assay [2] in a line: ATG_NFI_CIS: Attagene CIS-FACTORIAL HepG2 Assay for human Nuclear Factor I (NFI) (AID 2282989). The settings on record: HepG2 cis-regulatory reporter, NFI response element transcription; actives raise or lower the signal. The method, boiled down: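 Read-out: reporter mRNA via RT-PCR plus capillary electrophoresis with fluorescence detection. Transiently transfected HepG2 (endogenous TF activity on cis promoters), 24 h compound exposure; gain or loss of signal fitted against DMSO.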

For assay [3], the target named is Myc proto-oncogene protein (Homo sapiens) (UniProt P01106). The experiment in a line: ATG_Myc_CIS: Attagene CIS-FACTORIAL HepG2 Assay for human Myelocytomatosis (Myc) Proto-Oncogene Transcription Factor (AID 2282990). Conditions: HepG2, Attagene cis-reporter transcription factor activity; actives raise or lower the signal. In a few lines:
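DMSO-normalised, bidirectionally fitted reporter mRNA signal. HepG2 cells transfected with cis reporter constructs, treated 24 h; transcripts detected by RT-PCR, 6-FAM primer extension and CE.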

Assay [4] in a line: ATG_NF_kB_CIS: Attagene CIS-FACTORIAL HepG2 Assay for human Nuclear Factor Kappa B (NF-kB) (AID 2282991). Conditions: HepG2 Attagene cis-factorial NF-kB reporter mRNA; actives raise or lower the signal. The method, boiled down:
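Readout is reporter transcript level, gain or loss versus DMSO, measured 24 h post-dose via RT-PCR, fluorescent labelling and capillary electrophoresis. Human HepG2 liver cells carried transiently transfected CIS reporter constructs reflecting endogenous factors.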

Assay [5] can be described thus: ATG_NRF2_ARE_CIS: Attagene CIS-FACTORIAL HepG2 Assay for human Nuclear Factor Erythroid 2 Related Factor 2 (NFR2) response to Antioxidant Response Elements (ARE) (AID 2282992).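 As to AC50: reporter mRNA level measured by RT-PCR and capillary electrophoresis fluorescence.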 Conditions: HepG2 Attagene ARE/NRF2 reporter, transcription factor activity; actives raise or lower the signal. In a few lines:
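Multiplexed reporter mRNA profiling in HepG2 after a 24 h chemical exposure. Curves fitted in both directions relative to DMSO negative control.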

The nature of assay [6]: ATG_Oct_MLP_CIS: Attagene CIS-FACTORIAL HepG2 Assay for human Octamer-Binding Transcription Factor (Oct) (AID 2282993). Conditions: HepG2 Attagene cis-factorial Oct reporter, mRNA; actives raise or lower the signal. In a few lines:
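Read-out: reporter mRNA via RT-PCR plus capillary electrophoresis of 6-FAM-labelled fragments. Transiently transfected HepG2, 24 h exposure, endogenous TF activity on cis elements. Gain or loss of signal fitted relative to DMSO.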

Assay [7] can be described thus: BSK_3C_uPAR: BioMAP Diversity Plus: 3C Assay for Urokinase-type plasminogen activator receptor (uPAR) Biomarker Activity (AID 2282998). Conditions: BioMAP 3C HUVEC, uPAR biomarker ELISA; actives raise or lower the signal. In a few lines:
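HUVEC primary cells; 24 h post-dose; uPAR by ELISA; gain or loss of signal fitted bidirectionally vs DMSO baseline.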
(In general: In an ELISA, binding on a coated surface is turned into a signal by an enzyme label.)

The nature of assay [8]: BSK_3C_VCAM1: BioMAP Diversity Plus: 3C Assay for Vascular cell adhesion molecule 1 (VCAM1) Biomarker Activity (AID 2282999). Conditions: BioMAP 3C HUVEC, VCAM1 ELISA, cytokine-stimulated; actives raise or lower the signal. In a few lines:
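Human umbilical vein endothelial cells were dosed with compound for 24 h, after which cell-surface VCAM-1 was quantified by ELISA. Bidirectional curve fitting used DMSO as negative control and activity baseline.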

In assay [9] the target is Cellular tumor antigen p53 (Homo sapiens) (UniProt P04637). The experiment in a line: ATG_p53_CIS: Attagene CIS-FACTORIAL HepG2 Assay for human p53 Transcription Factor (AID 2282994). The settings on record: HepG2 p53 cis-element reporter, Attagene mRNA; actives raise or lower the signal. In a few lines:
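Multiplexed reporter mRNA assay in human HepG2 liver cells; cis-regulated units report endogenous factor activity. Values come from bidirectional curve fitting against DMSO negative control after 24 h treatment.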

A short description of assay [10]: BSK_3C_TissueFactor: BioMAP Diversity Plus: 3C Assay for Tissue Factor Biomarker Activity (AID 2282997). Conditions: BioMAP 3C HUVEC, tissue factor biomarker readout; actives raise or lower the signal. In a few lines: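 Human vascular primary cells (umbilical vein endothelium) received test chemical; Tissue Factor was determined by ELISA at 24 h, and both gain and loss of signal versus DMSO were fitted.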

Chain of Cellular tumor antigen p53 (Homo sapiens) (P04637 whole entry, looked up): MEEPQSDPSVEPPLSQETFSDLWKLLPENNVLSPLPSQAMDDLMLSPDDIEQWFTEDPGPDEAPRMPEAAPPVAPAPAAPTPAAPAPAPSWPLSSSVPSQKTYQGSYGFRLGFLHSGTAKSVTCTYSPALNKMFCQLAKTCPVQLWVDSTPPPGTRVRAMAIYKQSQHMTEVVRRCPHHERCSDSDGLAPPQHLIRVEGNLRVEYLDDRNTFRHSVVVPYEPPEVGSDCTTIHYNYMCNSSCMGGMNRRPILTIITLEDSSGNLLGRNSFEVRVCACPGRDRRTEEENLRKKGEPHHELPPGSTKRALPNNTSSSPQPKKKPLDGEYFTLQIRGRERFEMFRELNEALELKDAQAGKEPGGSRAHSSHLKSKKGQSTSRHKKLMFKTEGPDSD
Chain of Myc proto-oncogene protein (Homo sapiens) (P01106 whole entry, looked up): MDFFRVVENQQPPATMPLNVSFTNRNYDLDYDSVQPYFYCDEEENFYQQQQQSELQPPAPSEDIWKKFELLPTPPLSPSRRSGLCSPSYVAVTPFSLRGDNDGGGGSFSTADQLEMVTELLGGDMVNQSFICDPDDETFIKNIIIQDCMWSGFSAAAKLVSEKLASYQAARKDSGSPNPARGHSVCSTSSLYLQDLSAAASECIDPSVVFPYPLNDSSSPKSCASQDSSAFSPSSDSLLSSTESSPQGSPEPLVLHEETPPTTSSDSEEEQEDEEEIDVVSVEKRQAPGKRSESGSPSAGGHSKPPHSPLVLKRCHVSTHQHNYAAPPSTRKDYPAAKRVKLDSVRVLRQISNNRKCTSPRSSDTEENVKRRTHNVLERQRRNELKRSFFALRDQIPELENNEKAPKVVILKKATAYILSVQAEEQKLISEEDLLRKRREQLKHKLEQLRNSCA
Chain of Nuclear respiratory factor 1 (Homo sapiens) (Q16656 whole entry, looked up): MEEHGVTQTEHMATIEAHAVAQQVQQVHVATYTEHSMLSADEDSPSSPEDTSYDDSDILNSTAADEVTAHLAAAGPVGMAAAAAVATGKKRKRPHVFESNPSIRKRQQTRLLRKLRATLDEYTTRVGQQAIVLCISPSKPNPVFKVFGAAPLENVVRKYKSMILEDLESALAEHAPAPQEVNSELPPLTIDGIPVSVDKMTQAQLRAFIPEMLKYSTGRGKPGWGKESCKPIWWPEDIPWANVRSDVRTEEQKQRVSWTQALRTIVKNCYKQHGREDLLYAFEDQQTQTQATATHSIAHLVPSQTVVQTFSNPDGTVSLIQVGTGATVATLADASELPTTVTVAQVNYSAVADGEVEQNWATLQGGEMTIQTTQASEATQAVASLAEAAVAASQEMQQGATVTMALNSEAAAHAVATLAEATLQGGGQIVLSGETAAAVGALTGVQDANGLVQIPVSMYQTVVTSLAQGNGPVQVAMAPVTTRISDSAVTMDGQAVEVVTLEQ

`CC(C)CCCCCOC(=O)CS`: the compound was called inactive in assay [1], in assay [2], in assay [3], in assay [4], in [6] and in [7]. Further, in [8], the result was inactive. Besides, the AC50 in assay [5] is 19.5 µM (active).

In the case of `CCCC(C)C(=O)OCC` (stereo not drawn), the call in [1], in [2], in [3], in assay [4], in [5] and in assay [6] was inactive. Further, the outcome in assay [9], in assay [10], in assay [7] and in assay [8] was inactive.

As for `C[N+](C)(C)CCCNS(=O)(=O)C(F)(F)C(F)(F)C(F)(F)C(F)(F)C(F)(F)C(F)(F)C(F)(F)C(F)(F)F`, the compound was classed as inactive in assay [1], in [2], in [3], in [4], in assay [5] and in [6]. In addition, the outcome in assay [7] and in [8] was inactive. In addition, the AC50 in assay [7] is 20.7 µM (active).

On to `CC1=C(O)C(=O)C(C)O1` (stereo not drawn), for which the call in assay [1], in assay [2], in assay [3], in assay [4], in assay [5] and in [6] was inactive. Also, the call in assay [9] was inactive.

For the compound `CC(CCC(=O)O)(c1ccc(O)cc1)c1ccc(O)cc1`, the outcome in assay [1], in assay [2], in assay [3], in assay [4], in assay [5] and in assay [6] was inactive. In addition, the compound was called inactive in [9], in [7] and in [8].

`CC(Cl)COP(=O)(OCC(C)Cl)OCC(C)Cl` (stereo not drawn): the outcome in assay [1], in assay [2], in assay [3], in assay [4], in assay [5] and in assay [6] was inactive. Besides, the call in assay [9], in assay [7] and in assay [8] was inactive.

Turning to `Cc1cc(C)c(C=O)c(C)c1`, the compound was classed as inactive in [1], in assay [2], in assay [3], in assay [4], in [5] and in assay [6]. Besides, in assay [9], the compound was called inactive.

Consider `CCCCCC1=CCCC1=O`, for which the compound was called inactive in assay [1], in assay [2], in assay [3], in assay [4], in [6] and in assay [7]. In addition, the result in [8] was inactive. In addition, the AC50 in assay [5] is 55.8 µM (active).

Take `CCN1CN(CC)CN(CC)C1`: the result in assay [1], in [3], in assay [4], in [5], in [9] and in assay [10] was inactive. Further, the outcome in assay [7] and in assay [8] was inactive. In addition, the AC50 is 162 µM (active) in assay [2] and 159 µM (active) in assay [6].

Consider `CC/C=C\C/C=C\C/C=C\CCCCCCCC(=O)OC`, for which the compound was called inactive in [1], in assay [2], in assay [3] and in assay [9]. Further, the AC50 in assay [4] is 32.4 µM (active); in assay [5], 48.1 µM (active); in assay [6], 135 µM (active); in [7], 31.6 µM (active); in assay [8] it was 14.2 µM (active).

`C=CCCCCCCCCC=O`: the call in assay [1], in assay [2], in [3], in [4], in assay [5] and in assay [6] was inactive. For the same compound, the compound was called inactive in [9], in assay [7] and in assay [8].

Consider `CCN1CCCC1=O`, for which the call in assay [1], in [2], in [3], in [4], in assay [5] and in assay [6] was inactive. Besides, the result in assay [9] was inactive.

Take `CC=C(C)C(C)=O`: the compound was called inactive in assay [1], in assay [2], in [3], in assay [4], in assay [5] and in assay [6]. Besides, the result in [7] and in [8] was inactive.

Turning to `CCCCC1C(=O)N(c2ccccc2)N(c2ccccc2)C1=O`, the call in assay [1], in [2], in assay [3], in [4], in assay [6] and in [8] was inactive. For the same compound, the AC50 was 6.46 µM (active) in [5] and 10.2 µM (active) in assay [7].

As to `Cn1cccc1`, the result in [1], in assay [3], in assay [4], in assay [6] and in assay [9] was inactive. In addition, the half-maximal activity concentration (AC50) in assay [2] was 26.2 µM (active); in assay [5], 29.5 µM (active).

Regarding `Nc1ccc(C(=O)O)cc1`, the result in assay [1], in assay [2], in assay [3], in assay [4], in assay [5] and in assay [6] was inactive. The compound was called inactive in assay [9], in assay [10], in assay [7] and in [8].

`CC(C)c1cccc(C(C)C)c1N`: the outcome in assay [1], in assay [2], in assay [3], in [4], in assay [5] and in [6] was inactive. Also, the compound was classed as inactive in [9], in assay [7] and in [8].

Regarding `Oc1c(Cl)cc(Cl)c(Cl)c1Cl`, the result in assay [1], in [2], in assay [3] and in assay [4] was inactive. In addition, the AC50 in assay [5] was 27.1 µM (active); in assay [6], 100 µM (active); in assay [7], 20 µM (active); in assay [8] it was 20 µM (active).

As to `CC(C)[N+](C)(CCOC(=O)C1c2ccccc2Oc2ccccc21)C(C)C`, the outcome in assay [1], in assay [2], in assay [3], in [4], in assay [6] and in assay [9] was inactive. The outcome in assay [10], in assay [7] and in [8] was inactive.

For `CCCCC(=O)O`, the compound was classed as inactive in assay [1], in assay [2], in [3], in assay [5] and in assay [6].

Turning to `Cc1c(O)cccc1O`, the compound was called inactive in [1], in assay [2], in [3], in assay [4], in [6] and in assay [10]. Also, the outcome in assay [7] and in [8] was inactive.

Take `CC(C)(C)N`: the call in [1], in assay [2], in assay [3], in assay [4], in assay [6] and in assay [9] was inactive.

Take `CCCCCCCCCCCCc1ccc(O)cc1`: the outcome in assay [1], in assay [2], in assay [3], in assay [4], in [6] and in [9] was inactive.

With `Clc1cccnc1`, the outcome in assay [1], in assay [2], in assay [3], in [5] and in assay [6] was inactive.

Take `C1CCSC1`: the compound was called inactive in assay [1], in assay [2], in [3], in [4], in assay [6] and in [9].

As to `CCCCCCCCCCCCCCCCCCOS(=O)(=O)O`, the AC50 is 49.5 µM (active) in assay [1], 33.4 µM (active) in assay [2], 58.1 µM (active) in assay [4] and 18.4 µM (active) in assay [9]. Further, the result in [3] and in assay [6] was inactive.

Regarding `COc1cc(O)c(C(=O)c2ccccc2)cc1S(=O)(=O)O`, the compound was called inactive in [1], in [2], in assay [3], in assay [5] and in assay [6].

Broadly, the AC50 is the midpoint of the concentration-response curve, whichever way the signal moves.
